proKLK7 act – activators of human kallikrein-7 zymogen; P49862; purified proKLK7, EDANS-DABCYL substrate fluorescence; 100% is mature enzyme control, 0% vehicle; activation, % at 7 µM; 370,000 tested, 0.9% active; AID 652039;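 active = activation above the mean of all tested compounds plus 3 SD, computed per campaign excluding outliers beyond control limits, cut at about 13% in these data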
CendR NRP1 mod – NRP-1/CendR interaction modulation; 360,000 tested, 0.85% active; inhibition, % at 25 µM; AID 602438; FAM-RPARPAR peptide binding to NRP-1, fluorescence polarization;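 active = inhibition or corrected inhibition above about 18%, plus a signal ratio from 0.5 to 1.5, limit read from the data, passing the limit was not always enough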
HGIII-sPLA2 inh – Blocks human group III sPLA2 activity | Q9NZ20 | QFRET BODIPY PC-A2 liposome hydrolysis, fluorescence | inhibition, % at 12.2 µM | 370,000 tested, 0.56% active;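 active = inhibition above mean plus 3 SD of compounds lying within the high and low control bounds, cut at about 19% in these data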;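 also: 0% = median of test compound wells and 100% = no enzyme DMSO wells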
ADAM17 inh – ADAM17 inhibition, QFRET primary screen; P78536; recombinant ADAM17, EDANS/DABCYL FRET peptide cleavage; inhibition, % at 6.95 µM; 370,000 tested, 0.83% active; AID 720648;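 active = inhibition above the mean of compounds lying between control limits plus 3 SD, set per campaign, cut at about 8.5% in these data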;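 also: 0% = DMSO-only wells as the low control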
ADAM10 inh – ADAM10 inhibition, QFRET primary screen; O14672; recombinant ADAM10, EDANS/DABCYL FRET peptide cleavage, 3 h; inhibition, % at 7 µM; 370,000 tested, 0.62% active;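 active = inhibition above a per-campaign cutoff equal to the mean of compounds falling between control-based bounds plus 3 SD, cut at about 20% in these data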;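 also: 0% = DMSO wells while the 100% control is not disclosed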
Target sequence (O14672 214-748 limits assumed): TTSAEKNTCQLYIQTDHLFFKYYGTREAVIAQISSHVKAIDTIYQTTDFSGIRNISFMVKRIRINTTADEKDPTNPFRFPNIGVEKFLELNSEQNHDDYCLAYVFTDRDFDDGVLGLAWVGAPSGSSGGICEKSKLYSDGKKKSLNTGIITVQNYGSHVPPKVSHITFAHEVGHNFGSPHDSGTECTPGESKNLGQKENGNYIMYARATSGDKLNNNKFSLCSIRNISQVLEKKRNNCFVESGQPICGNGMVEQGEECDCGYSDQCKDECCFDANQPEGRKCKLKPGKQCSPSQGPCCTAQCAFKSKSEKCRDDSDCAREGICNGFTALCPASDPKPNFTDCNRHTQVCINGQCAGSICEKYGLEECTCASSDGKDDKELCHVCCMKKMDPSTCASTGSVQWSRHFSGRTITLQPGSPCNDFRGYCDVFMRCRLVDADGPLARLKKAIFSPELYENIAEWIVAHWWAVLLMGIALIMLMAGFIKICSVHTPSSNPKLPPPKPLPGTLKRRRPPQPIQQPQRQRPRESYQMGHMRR
KLK7 act conf – confirmation of human kallikrein-7 zymogen activators. shares compounds with proKLK7 act. purified proKLK7, EDANS-DABCYL substrate fluorescence; scaled: vehicle 0, mature enzyme 100. activation, % at 7 µM. 3,200 tested, 68% active. AID 686949;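 active = activation, as change over the incubation, above the mean of all tested compounds plus 3 SD, cut at about 13% in these data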
EDANS interfere – counter-screen for kallikrein-7 activators: EDANS-DABCYL optical interference. shares compounds with proKLK7 act. EDANS-DABCYL substrate fluorescence interference, no enzyme, 4 h; solvent 0%, active enzyme control 100%. activation, % at 7 µM. 3,200 tested, 80% active;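 active = activation above the all-compound mean plus 3 SD, ignoring values outside control-based bounds, cut at about 4.8% in these data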;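 also: value is the 4 h activation minus the activation read at time zero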
EDANS interf – optically interferes with EDANS-DABCYL fluorescence, kallikrein-7 activator counter-screen. EC50, µM. shares compounds with proKLK7 act. EDANS-DABCYL peptide fluorescence interference, no enzyme. AID 720493. 250 tested, 20% active;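 active = compounds that raise the fluorescence signal in this interference counterscreen, with EC50 at or below 10 µM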;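 also: intact quenched peptide substrate alone read at 355 nm excitation and 520 nm emission; signal is fluorescence gain from T0 to T4 after four hours at room temperature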
Numbers without * were called inactive; i = inactive; nt = no result shown. Shown are actives, neighbours in structure and some others; about 3.4% of the full set was active somewhere.

SMILES	proKLK7 act	CendR NRP1 mod	HGIII-sPLA2 inh	ADAM17 inh	ADAM10 inh	KLK7 act conf	EDANS interfere	others
Cc1cccc(-c2nnc(SCC(=O)Nc3ccc(-c4nc5ccc(C)cc5s4)cc3)n2Cc2ccco2)c1	67.8*	nt	-4.3	-22.7	-90.6	61.7*	91.6*
c1csc(C2Nc3ccccc3-c3nc4ccccc4n32)c1 (stereo unspecified)	89.7*	-7.8	-8.8	i	i	29.8*	27.3*
CC[C@]12c3[nH]c4cc(-c5ccco5)ccc4c3CCN1C(=O)[C@@H](CC(=O)NCCc1ccccn1)C[C@@H]2C(=O)N1CCN(C(=O)c2ccco2)CC1	150.9*	-11.8	-0.3	-227.7	i	119.4*	137.9*
COc1cccc2[nH]c3c(Cl)ncnc3c12	17.3*	4.2	-1.6	-354.5	i	31.5*	31.3*
O=C(Nc1nc2nccc(-c3ccccc3)n2n1)C(Cl)(Cl)Cl	39.3*	1.2	5.6	i	i	46.7*	45.8*
COC(=O)CSc1ccccc1C(=O)OC	54.9*	-2.8	-1.8	-29.9	-101.3	83.6*	82.9*
CC(NC(=O)c1ccc2nc[nH]c2c1)c1ccccc1 (stereo unspecified)	0.1	5.3	4.5	-2.5	6.0	nt	nt
CCC[C@H]1[C@@H](N(C)Cc2cccs2)CC[C@@]23CCCN2C(=O)CCC[C@@H]13	nt	nt	0.8	3.3	3.5	nt	nt
COC(=O)CSc1ccc(C#N)c(SCC(=O)OC)c1	16.7*	9.5	-7.0	-27.0	-75.1	26.9*	27.1*
CCC1(CC)Cc2ccccc2-c2nc(NCCO)[nH]c(=O)c21	24.7*	-2.8	-32.6	i	i	-21.2	-28.0
CCOc1ccc2c(c1)sc1nc(C(=O)OC)cc(=O)n12	16.9*	-5.2	4.8	-1.2	-11.8	15.3*	16.4*
COc1ccc(S[C@]2(C(=O)N3CCN(C(C)=O)CC3)CC(=O)N(C(=O)C3CC3)[C@@H]2c2ccc(OC)cc2)cc1	0.5	nt	2.2	-0.8	-4.1	nt	nt
Cc1cc(=O)oc2c3c(cc(OCC(=O)N4CCC(C(=O)O)CC4)c12)OC(C)(C)CC3	47.5*	0.5	5.1	i	i	64.6*	60.8*
Cc1c(O)c(CN2CCCCC2)cc2c1oc(=O)c1ccccc12	-0.2	14.4	-4.0	-6.2	-8.3	nt	nt
CCN(CC)C(=O)COc1ccc2c(c1)C(=O)CC(C)(C)O2	47.3*	5.0	-2.4	-351.5	i	39.9*	71.0*
CCCCCCCNC(=O)COc1ccc2c(c1)C(=O)CC(C)(C)O2	-5.3	10.3	4.9	-461.8	i	nt	nt
COC(=O)[C@H](C)NC(=O)[C@@H]1CCCN1C(=O)CNP(=O)(OCc1ccccc1)OCc1ccccc1	nt	nt	5.6	-3.6	-2.5	nt	nt
COC(=O)[C@]12C[C@H](CC(=O)NCc3cccs3)C(=O)N(Cc3cccc4ccccc34)C1=C[C@H](COCc1ccccc1)O[C@@H]2C	0.2	nt	-17.4	5.3	10.7	nt	nt
CCC(C)(C)C(=O)N1CCc2cc(S(=O)(=O)N(C)Cc3ccco3)ccc21	-0.6	nt	-7.5	0.5	-0.8	nt	nt
Cc1ccccc1Nc1nc(N)nc(COC(=O)c2ccccc2)n1	0.3	-2.5	-3.0	-1.0	5.2	nt	nt
COC(=O)C1=CN(Cc2ccc(OC)c(OC)c2)C=C(C(=O)OC)C1c1ccccc1F	-37.2	-3.2	0.3	i	i	nt	nt
CCC(NC(=O)CCc1c(C)c2cc3c(C)c(C)oc3cc2oc1=O)C(=O)N[C@@H](Cc1ccccc1)C(=O)O (stereo partly specified)	14.0*	-7.3	-11.2	-72.4	-298.6	13.3*	8.7*	EDANS interf=>69.5
COc1ccc2cc3cc(C(=O)NCCC(C)C)oc3nc2c1	-15.2	10.3	-3.0	-379.5	i	nt	nt
CCc1cc(=O)oc2c(CN3CCN(C)CC3)c(O)c(Cl)cc12	69.0*	-13.3	-1.8	i	i	62.3*	69.8*
O=C(Cc1ccccc1)NC1CCCCN(Cc2cccc(Cl)c2)C1=O (stereo unspecified)	0.6	nt	2.6	3.6	10.4	nt	nt
SMILES	proKLK7 act	CendR NRP1 mod	HGIII-sPLA2 inh	ADAM17 inh	ADAM10 inh	KLK7 act conf	EDANS interfere	others
Cc1nc(C(=O)NNC(=O)Nc2ccccc2)cs1	15.5*	-10.7	-1.0	-3.6	-0.5	-0.6	-0.5
COc1ccc(C(=O)Nc2nc(C)cc(C)n2)cc1	1.1	3.5	-0.6	-0.7	0.5	nt	nt
Cc1cc(C(=O)COc2ccc3ccc(=O)oc3c2)c(C)n1C	137.8*	11.0	3.9	-202.8	i	79.0*	84.9*
COC(=O)c1cc(S(=O)(=O)N2CCOCC2)c(Cl)cc1N1CCOCC1	0.2	-9.9	5.3	-4.4	-10.6	nt	nt
COc1cc2c(cc1/C=C/C(=O)O)OC(C)C2 (stereo unspecified)	63.9*	3.5	-2.4	i	i	64.4*	74.0*
Cc1c(O)ccc2c(CC(=O)N[C@@H](Cc3ccc(O)cc3)C(=O)O)cc(=O)oc12	39.5*	4.7	-3.0	i	i	64.6*	68.5*
CCOc1ccc2nc(N(CCCN(C)C)C(=O)c3ccc4c(c3)CCCC4)sc2c1	-0.6	-0.9	-3.0	-3.4	-4.8	nt	nt
COC(=O)c1cc2c(c3c4cc(C)ccc4n(S(=O)(=O)c4ccc(OC)cc4)c13)C(=O)N(C)C2	-1.8	nt	3.9	-5.6	-19.4	nt	nt
CCCCCCN1CCS(=O)(=O)N(Cc2ccc(F)cc2)C(C(=O)OC)C1 (stereo unspecified)	-0.6	nt	11.2	-8.5	-12.2	nt	nt
CCCCCCCCN1C(=O)[C@@H](CC(=O)NCc2ccccc2)C[C@@]2(C(=O)OC)C1=C[C@H](C(C)C)O[C@@H]2C1CC1	0.4	nt	-4.3	2.5	14.2	nt	nt
COc1cccc(C(=O)N[C@H](C(=O)N2CCC[C@H]2C(=O)NCCc2ccccc2Cl)C(C)C)c1	0.2	nt	-3.5	-4.0	-7.8	nt	nt
COc1ccc(-n2cnc3cc(NS(=O)(=O)c4ccccc4)ccc32)cc1	0.5	10.2	-38.5	2.1	16.8	nt	nt
COC1=C[C@H](C(=O)NCc2ccc(Br)cc2)[C@H](C)[C@@H](c2ccccc2)CC1=O	0.2	nt	-16.4	6.9	9.2	nt	nt
CN(C)CCNc1oc(-c2cccc(Cl)c2)nc1C#N	59.0*	-1.3	-8.4	-107.7	-496.6	31.3*	33.6*
COc1ccccc1NS(=O)(=O)c1cc(C(=O)NCC(C)(C)N2CCOCC2)ccc1C	-0.2	0.0	4.1	-4.2	-5.5	nt	nt
COc1cccc(-c2c(C(=O)N/N=C/c3ccc(C)s3)nnn2-c2nonc2N)c1	1.6	-5.2	-16.6	-5.1	8.2	nt	nt
S=C(Nc1cccc(Br)c1)OC1CCC12CCC(c1ccccc1)CC2 (stereo unspecified)	-0.3	nt	-0.3	-0.1	0.0	nt	nt
CCCCn1c(=NC(=O)c2cccnc2)c(C(=O)OCC)cc2c(=O)n3ccccc3nc21	4.4	-2.2	3.1	-223.9	i	nt	nt

Source: PubChem
